Most compounds without a hit are left out; they make up all but 1% or so of the library.
LANA-H2A inh – blocks KSHV LANA binding to histone H2A/H2B; inhibition, % (test concentration not listed); AID 2629; cell-free LANA-H2A/H2B peptide, fluorescence polarization; 0.6% of 320,000 active; in the data active = inhibition mostly above about 10%, no sharp cut-off; inactive = mostly below about 6.7%
Keap1-Nrf2 PPI – disrupts human Keap1 binding to Nrf2 peptide | Keap1 Kelch-Nrf2 peptide fluorescence polarization, 1536-well | 0.15% of 340,000 active | inhibition, % at 9.4 µM; in the data active = inhibition above about 12%;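 note: human Keap1 Kelch domain with fluorescein labeled Nrf2 9mer peptide probe; higher means more block of Keap1 binding to Nrf2 peptide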
Cardiac RTF inh – cardiac RTF calcium desensitization; P19429+P45379; IANBD-labeled cardiac RTF, Ca2+ fluorescence; inhibition, % at 7.15 µM; 0.12% of 340,000 active;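 active = inhibition above the mean inhibition of all tested compounds plus 3 SD, cut at about 17% in these data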;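 note: assay run at fixed EC70 calcium of 1.6 mM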
cardiac RTF act – cardiac RTF calcium sensitization. P19429+P45379. AID 493008. 0.24% of 340,000 active. activation, % at 7.2 µM. IANBD-labeled TnC RTF fluorescence at EC20 calcium; 0% EC20 calcium, 100% full calcium;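 active = activation above the mean over all tested compounds plus 3 SD, cut at about 30% in these data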;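 note: rise in fluorescence read as greater calcium sensitivity of cardiac thin filaments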
C-LANA FP – inhibitors of KSHV LANA C-terminal domain DNA binding | inhibition, % at 9 µM | 0.078% of 340,000 active | MBP-C-LANA/FAM-LBS DNA binding, fluorescence polarization | AID 504423;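 active = highest replicate inhibition at or above 60% at 9 µM, even if other replicates fall short; inactive = all replicates below 60% inhibition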
Numbers stand for hits; i = inactive; nt = not tested or not shown; + = active, no number.

SMILES	LANA-H2A inh	Keap1-Nrf2 PPI	Cardiac RTF inh	cardiac RTF act	C-LANA FP
CC(=O)c1c(C)[nH]c(C(=O)Nc2cccc3ccccc23)c1C	i	i	i	i	i
COc1ccc(OC)c(C(C)NC(=O)C23CC4CC(CC(C4)C2)C3)c1 (stereo not given)	i	i	i	i	109
CCOC(=O)C1C(=O)C=C(/C=C/c2ccc(N(C)C)cc2)CC1c1ccccc1 (stereo not given)	i	i	i	108	i
CC(C)(C)c1nnc(SCC(=O)Nc2ccc(N3CCCCC3)cc2)n1N	+	i	i	i	i
COc1ccc2c3c(cccc13)C(=O)CC2	+	164.4	i	714.9	162.9
Cc1ccc(C(O)P(=O)(OCc2ccccc2)c2ccc(N(C)C)cc2)cc1 (stereo not given)	11	i	i	i	i
[O-][n+]1c2ccccc2cc2ccccc21	17.8	i	i	i	i
O=C(N/N=C\c1c[nH]c2ccccc12)c1ccc(O)cc1	74	i	i	i	i
CN1/C(=C\C(=O)Nc2ccc(Cl)cc2)C(C)(C)c2ccccc21	i	i	i	i	i
CCOc1ccc(C(C)=O)cc1COc1ccc(C)nc1[N+](=O)[O-]	i	i	i	i	i
O=C(Cn1cc(C(F)(F)F)cc(Cl)c1=O)NCc1ccccc1	i	i	i	i	i
CCCCn1c(SCC(=O)c2ccc(O)c(O)c2)nc2ccsc2c1=O	i	i	i	i	i
CCC/C(C#Cc1ccc(N(C)C)cc1)=C1/c2ccccc2C(=O)N1c1ccccc1	i	i	i	114	i
COc1cccc2c1C(=O)c1c(O)c3c(c(O)c1C2=O)CC(O)(C(C)=O)CC3OC1CC(O)C(O)C(C)O1 (stereo not given)	nt	20	i	223	110
Cc1ccc2nc3c(cc(C(=O)NC4CCCC4)c(=N)n3C3CCCCC3)c(=O)n2c1	i	i	i	i	i
CCN1/C(=C\C(=S)Nc2ccccc2)Sc2ccccc21	i	i	i	i	i
Cn1c(Cn2cnc3ccccc32)nnc1SCc1ccccc1	i	i	i	i	i
Cc1onc(-c2c(F)cccc2Cl)c1C(=O)N1CCc2ccccc21	66.0	i	i	i	i
O=C1/C(=C/C=C/c2ccco2)SC(=S)N1c1ccc(O)cc1	i	i	i	i	i
C[C@@H]1O[C@@H]1P(=O)(O)O	i	i	i	i	i
CCCc1cc(=O)[nH]c(SCC(=O)N2CCc3cc(OC)c(OC)cc3C2)n1	i	i	i	i	i
Cc1nc(N)nc(N)c1-c1ccc([N+](=O)[O-])cc1	nt	i	i	i	i
O=C(NCc1ccccc1)C1=C[C@@H](c2coc3ccccc3c2=O)C[C@@H](OCc2ccc(CO)cc2)O1	i	i	i	i	i
COc1ccc2c(ccc[n+]2[O-])c1	nt	i	i	i	i
COc1ccccc1N1C(=O)c2cccc3c(N(C)CCO)ccc(c23)C1=O	i	i	i	52	i
SMILES	LANA-H2A inh	Keap1-Nrf2 PPI	Cardiac RTF inh	cardiac RTF act	C-LANA FP
N#Cc1cnn(-c2cccc(Cl)c2)c1N	i	i	i	i	i
COc1ccc(C2N3CC4(C)CN2CC(C)(C3)C4)cc1OC (stereo not given)	6.4	i	i	i	i
CN(C)c1ccc(/C=C2\N=C(C(C)(C)C)OC2=O)cc1	i	i	i	29.9	i
CCN(CC)c1ccc(/C=c2/sc3nnc(-c4ccccc4C)n3c2=O)cc1	i	i	i	43	i
COc1ccc2c(c1)c(/C=C/c1cc[n+](C)cc1)cn2C	i	i	i	74.5	i
CCOc1cccc(N2CCN(CCNC(=O)Nc3ccc(C)cc3)CC2)c1C	i	i	i	i	i
CC1(C)CC(=O)C(C=Nc2ccc(C(=O)c3ccccc3)cc2N=CC2=C(O)CC(C)(C)CC2=O)=C(O)C1	i	i	i	44	i
CCc1cc(-c2[nH]ncc2-c2ccc(OC)cc2)c(O)cc1O	i	i	i	i	i
COC(=O)c1ccc(OCCn2cnc3ccccc3c2=O)cc1	i	i	i	i	i
CC(NC(=O)CSc1nnc(COc2ccccc2)o1)c1ccccc1 (stereo not given)	20	i	i	i	i
CC12CCC(=O)C=C1CCC1C2CCC2(C)C1CC1C3C(=O)N(Cc4ccccc4)C(=O)C3CC(=O)C12 (stereo not given)	nt	i	i	i	i
